# Compound activity from PubChem BioAssay.
# Lamin A splicing – changes lamin A minigene splicing in HeLa cells; HeLa LMNA splicing GFP/RFP minigene ratio, 48 h; Potency, µM (highest dose often 46.1 µM), for inactives: top-dose ratio change, negative = inhibition, most hits filed as inhibitors; hit rate 0.01% among 200,000; AID 1487; active = well fitted inhibition curve with a large enough effect in the signal ratio, with a control signal flat, not every such curve was filed as active; inconclusive = small, poorly fitted or top-dose-only effect, or effect the other way, or a change in a side signal; the % refers to the signal ratio; also: potency is read from the fitted curve at half-maximal effect
#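 Read-out is the ratio of GFP to DsRed2 object intensity, acquired by 488 nm laser-scanning cytometry on HeLa lamin A-EGFP minigene reporter cells. Compound incubation 48 hrs at 37 °C in Opti-MEM with 2% FBS; DMSO 0.5% final.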
# PNC inhibitor – blocks assembly of the perinucleolar compartment; PC3M PTB-GFP, PNC prevalence imaging, 16 h; hits give low values; activity change (PNC), negative = inhibition, % at 10 µM; hit rate 3.1% among 140,000;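 active = readout at or below -70, meaning at least 70% loss of cells showing the perinucleolar compartment, a nuclear body marking cancer cells; inconclusive = readout between -30 and a set limit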;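 also: plate controls were DMSO wells for no effect and camptothecin positive control wells for full effect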
#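 Compounds are pinned in duplicate onto adhered PC3M cells stably expressing GFP-tagged PTB and incubated 16 h at 37 C. Cells are then fixed, nuclei stained with Hoechst, and PNC-positive cells counted.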
# ALDH1A1 inh – blocks purified human ALDH1A1 activity. P00352. Purified ALDH1A1, NADH fluorescence, propionaldehyde substrate. Potency, µM (doses to about 75.3 µM), for inactives: top-dose activity, negative = inhibition, hits mostly inhibitors. hit rate 7.3% among 220,000. AID 1030;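 also: potency is read from the fitted curve at half-maximal effect; plate controls were no enzyme wells and a reference inhibitor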
# HPGD block – HPGD (human) dehydrogenase inhibition; purified HPGD, NADH fluorescence kinetic, PGE2 substrate; hit rate 4.3% among 150,000; Potency, µM, inactives show at the highest dose activity change, negative = inhibition, actives largely listed as inhibitors; also: potency is read from the fitted curve at half-maximal effect
# Target sequence (P15428 whole entry, looked up): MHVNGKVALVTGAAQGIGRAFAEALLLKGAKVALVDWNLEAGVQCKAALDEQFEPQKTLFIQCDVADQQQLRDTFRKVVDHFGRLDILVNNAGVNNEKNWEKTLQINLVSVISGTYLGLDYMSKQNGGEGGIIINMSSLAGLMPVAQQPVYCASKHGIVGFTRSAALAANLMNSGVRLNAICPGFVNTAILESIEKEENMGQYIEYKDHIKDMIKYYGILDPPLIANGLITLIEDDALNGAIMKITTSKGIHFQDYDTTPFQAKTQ
#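 20 nM HPGD preincubated 15 min at room temperature with compound in 50 mM Tris-HCl pH 8, 0.01% Tween 20. Started with 1 mM NAD+ and 30 uM prostaglandin E2; NADH fluorescence (360/450 nm) read 5 times over 30-s intervals, last minus first.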
# ALOX12 inhib – inhibitors of human 12-lipoxygenase (ALOX12) | hit rate 0.12% among 150,000 | Potency, µM (titrated, usually from 57.1 µM), for the others: at the highest dose activity change, negative = inhibition, most hits filed as inhibitors | purified 12-hLO, xylenol orange hydroperoxide absorbance | AID 1452 | P18054; active = well fitted inhibition curve with a large enough effect; inconclusive = small, poorly fitted or top-dose-only effect; also: potency is read from the fitted curve at half-maximal effect; nearly all actives have a fitted effect of over 55% in size
#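 150 nM 12hLO, 25 mM Hepes pH 7.0 + 0.01% Triton X-100; cpd preinc 15 min RT; 40 uM arachidonic acid, 30 min RT; Fe-XO 30 min; A573/A405 ratio as read-out.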
# Active calls of the source: *; ? = inconclusive; · = no result given; [ ] = remark or other dose. An excerpt weighted towards active compounds, which were near 10% of everything screened. Unless noted, calls follow the shape of the dose curve; as a rule, active = well fitted inhibition curve with a large enough effect (not every such curve was filed as active); inconclusive = small, poorly fitted or top-dose-only effect, or another doubt; inactive = no such curve, though single readings can be large or run the other way. Unless noted, % is scaled to controls: 0 for no effect and ±100 for the full control effect.
SMILES,Lamin A splicing,PNC inhibitor,ALDH1A1 inh,HPGD block,ALOX12 inhib
O=C(NCc1ccco1)c1ccccc1-c1ccccc1,1%,13,-5%,-4%,1%
CC1=C(C(=O)Nc2ccccc2)C(c2sccc2C)n2nnnc2N1 (configuration not stated),-4%,3,0.35µM*,-14%,-1%
COc1ccc(-c2[nH]ncc2CN2CCN(C3CCCCC3)C(=O)C2)cc1F,?,·,1.4µM*,·,·
CC(C)c1[nH]nc2c1C(c1cccnc1)C(C#N)=C(N)O2 (configuration not stated),3%,32,8.9µM*,0%,-1%
Cc1ccc(NC(N)=S)cc1,8%,11,-3%,-7%,-4%
CNc1ccc([N+](=O)[O-])cc1-c1nc2ccccc2[nH]c1=O,·,·,8%,·,·
COc1ccc(N2CCN(S(=O)(=O)CCNC(=O)Cc3ccc(Cl)cc3)CC2)cc1,11%[46 µM],·,·,·,·
CCN(CC)c1ccc(/C=N/Nc2ccc(C)cc2)c(O)c1,?,-12,10µM*,32µM*,-11%
CC(C)[C@](N)(C(=O)O)c1ccccc1,·,·,-14%[13.5 µM],-5%,2%[11.4 µM]
c1ccc2c(c1)oc1c(Nc3ccc(CN4CCOCC4)cc3)ncnc12,?,-3,20µM*,-28%,9%
CN(C)CCCNC(=O)c1ccc(Cl)c(S(=O)(=O)N(C)c2ccccc2)c1,5%,-108*,-3%,-15%,10%
Nc1nonc1-n1nnc(C(=O)c2ccccc2)c1-c1ccccc1,10%,?,2.8µM*,-12%,-12%
CC(=O)N1CCN(c2cc3c(cc2F)c(=O)c(C(=O)O)cn3C2CC2)CC1,1%[46 µM],·,?,·,·
O=[N+]([O-])c1ccc(C2=Nn3c(nnc3-c3ccc(Cl)cc3)SC2)o1,·,·,-9%[13.5 µM],-10%,-12%[11.4 µM]
COc1ccc(CN2C(=O)c3c(c(C)n(C)c3C)C2C(=O)NC2CCC(C)CC2)cc1 (configuration not stated),-7%[9.22 µM],·,0.79µM*,·,·
CC(C)OC(=O)NS(=O)(=O)c1cccc([N+](=O)[O-])c1,11%[9.22 µM],·,9%,·,·
COc1cc(-c2nnc(-c3ccccc3)o2)cc(OC)c1OC,-17%,14,?,?,-3%
CCOC(=O)N1CCN(Cc2nc3cc([N+](=O)[O-])ccc3n2C(C)C)CC1,4%[46 µM],·,·,·,·
COCC(C)n1c(SCC(=O)N2CCc3ccccc3C2)nc2ccccc2c1=O (configuration not stated),?,-121*,-13%,-12%,-4%
Cc1ccc2occ(/C=C/C(=O)c3ccccc3O)c(=O)c2c1,0%,74,7.9µM*,-17%,7%
CCN=C(NC#N)SCc1c(F)cccc1Cl,6%,-109*,?,-3%,2%
CC(=O)N[C@@H]1C(O)OC(CO)C(O)C1O (some centres not stated),?,·,5%,-13%,0%
CCc1cccc2c1NC(=O)C2(O)CC(=O)c1cccs1 (configuration not stated),7%[46 µM],·,14µM*,·,·
COc1ccc(C2Nc3ccccc3C(=O)N2c2ccc(C)cc2)cc1Cn1cc([N+](=O)[O-])cn1 (configuration not stated),8%,14,28µM*,-19%,-4%
Oc1ccc2ccccc2c1Cc1c(O)ccc2ccccc12,·,·,16%[13.5 µM],-10%,-16%[11.4 µM]
SMILES,Lamin A splicing,PNC inhibitor,ALDH1A1 inh,HPGD block,ALOX12 inhib
N#CC1=C(N)SC(N)=C(C#N)C1c1ccc(C(F)(F)F)cc1,-8%,-127*,25µM*,-28%,-7%
O=C(COC(=O)c1ccc([N+](=O)[O-])s1)NCc1ccccc1,-5%,37,?,·,3%
Cc1sc2nc(C3CC3)nc(SCC(=O)N3c4ccccc4CC3C)c2c1C (configuration not stated),?,-108*,?,-14%,-4%
Clc1ccc(-c2noc3ncnc(NCCc4ccccc4)c23)cc1,-9%[46 µM],·,·,·,·
Cc1ccc(NC(=S)N(Cc2ccc(Cl)cc2)Cc2ccc(C(=O)O)cc2)cc1Cl,3%[46 µM],·,?,·,·
OCC1(Cc2cccc(Cl)c2)CCCN(Cc2sc(N3CCCC3)nc2Cl)C1 (configuration not stated),0%[46 µM],·,-4%,·,·
CCCC(C)c1nnc(NC(=O)CN2C(=O)c3ccccc3C2=O)s1 (configuration not stated),18%[46 µM],·,28µM*,·,·
CCn1c(=O)cc(SCC(=O)NCC2CCCO2)c2ccccc21 (configuration not stated),-12%,?,?,?,0%
O=C(NC(=S)N1CCN(C/C=C/c2ccccc2)CC1)c1ccc(Cl)nc1,·,·,18µM*,·,·
Cc1cccc(C)c1NC(=O)N1CCN(C2CCCCC2)CC1,-5%,28,3%,-12%,3%
COc1ccc(CCN2C(=O)CC(NNc3ccc([N+](=O)[O-])cc3)C2=O)cc1OC (configuration not stated),1%[46 µM],·,10µM*,·,·
CCOC(=O)CN1C(=O)S/C(=C/C=C/c2ccc(N(C)C)cc2)C1=O,-13%,31,25µM*,-5%,2%
COc1ccc(NC(=O)CSc2nc(N)c(C(=O)Nc3ccc(N(C)C)cc3)s2)cc1,-12%,-23,?,-10%,-1%
COc1cc(C(=O)N2CCN(c3cccc(C)c3C)CC2)cc(OC)c1OC,?,-122*,-5%,-10%,-1%
CCOC(=O)c1ccc(NC(=O)c2ccc(NC(=O)c3ccccc3)cc2)cc1,2%,-29,6%,-1%,0%
O=C1C=C[C@@H](O)[C@H]2[C@@H]3C(=O)N(Cc4ccc5c(c4)OCO5)C(=O)[C@@H]3CC[C@H]12,·,·,-8%[13.5 µM],·,·
Fc1cccc(-c2nc(-c3ccncc3)no2)c1,3%[46 µM],·,·,·,·
Cc1ccc(Cn2cc(S(=O)(=O)c3cccc(Cl)c3)c(=O)c3cc(F)c(N4CCCCC4)cc32)cc1,-9%[46 µM],·,·,·,·
CC(C)CN1C(=O)/C(=C/c2cccs2)NC1=S,-10%,10,2µM*,-22%,-21%
O=C1N=C(c2ccccc2)S/C1=C\c1cccs1,11%,38,3.5µM*,5.6µM*,-10%
O=C(c1cc2ccccc2o1)c1nc2c(n1O)CCCCC2,-10%,?,-1%,14µM*,-14%
NC([N-]/N=C/c1ccccn1)=[S]=[Fe].O=S(=O)(O)O,·,·,·,·,1%[11.4 µM]
Cn1cnc(S(=O)(=O)N2CCC(C(=O)N3CCN(c4ccc(Cl)cc4)CC3)CC2)c1,-2%[46 µM],·,·,·,·
O=C(OCc1cc(=O)n2c(n1)sc1ccccc12)c1ccc(O)cc1,-5%,44,-2%,14µM*,-4%
Cc1ccc(NC(=O)CC(O)(C(F)(F)F)C(F)(F)F)c(Br)c1,6%,?,3%,-14%,-11%
COc1ccc(NC(=O)C(C)Sc2ccccc2)cc1 (configuration not stated),4%,31,-2%,1%,4%
COc1ccc(N2C(=O)C3C(c4ccc(C(=O)O)cc4)NC(Cc4ccccc4)(C(=O)O)C3C2=O)c([N+](=O)[O-])c1 (configuration not stated),·,·,11µM*,·,·
COc1ccc(-c2cccc(NS(=O)(=O)c3ccc(NC(C)=O)cc3)c2)nn1,-14%[46 µM],·,·,·,·
CC(=O)Nc1ccc(NC(=O)COC(=O)c2c3c(nc4ccccc24)CCN(Cc2ccccc2)C3)cc1,?,11,7.1µM*,·,3%
